Structures are written as SMILES.

The assay deals with XIP peptide (Xip251-270). Kind of assay: compounds binding XIP fragment 251-270 – biochemical, small-molecule microarray, fluorescence 635/667 nm, 0.5 µg/mL protein, primary screen (AID 1183). Particulars: fluorescence 635 nm, higher = more signal.
`Cc1ccc(S[C@]2(C(=O)NCC(F)(F)F)CC(=O)N(Cc3ccccc3Cl)[C@@H]2c2ccc(CO)cc2I)cc1`: the composite z-score was 0.426.

For `Cc1ccc(S[C@]2(C(=O)O)CC(=O)N(Cc3ccccc3)[C@@H]2c2ccc(CO)cc2I)cc1`, the composite z-score came out at 0.564.

Turning to `COC(=O)C1(C)C=C2C(=C(c3ccccc3)C(=O)C2C)CN1` (stereo unspecified), the composite z-score is 0.923.

For `CC(C)[Si]1(C(C)C)O[C@@H](c2ccccc2)c2cc(C3CC3)nc(-c3ccccc3)c21`, the composite z-score came to 0.555.

Turning to `CN1C(=O)C2C=CC(C(O)C(c3ccccc3)c3ccccc3)N(NC(=O)OC(C)(C)C)C2C1=O` (stereo unspecified), the composite z-score came out at 0.752.

For `COC(=O)[C@@H]1N=C(c2ccc(OCCCO)cc2)O[C@@H]1c1ccccc1N=[N+]=[N-]`, the composite z-score is 0.806.

Take `C=C(/C(=C/C[C@H](OC(C)=O)c1ccc(OCCO)cc1)c1cnc2ccccc2c1)C(C)C`: the composite z-score came out at 0.605.

Regarding `COCCCNC(=O)[C@@]1(CCS(=O)(=O)c2ccccc2)N=C(c2ccc(OCCCO)cc2)O[C@H]1c1ccccc1`, the composite z-score came out at 0.875.

In the case of `CC(C)NC(=O)[C@@]1(c2ccc([N+](=O)[O-])cc2)CC(=O)N(CC23CC4CC(CC(C4)C2)C3)[C@@H]1c1ccc(CO)cc1I`, the composite z-score stood at 0.704.

Regarding `CCCCCN1CC=CC23O[C@@H]4C=CCOC(=O)[C@@H]4[C@H]2C(=O)N(C(CO)C(C)C)[C@@H]3C1=O` (stereo partly specified), the composite z-score was determined as 0.907.

With `COc1ccc([Si](C)(C)[C@@H]2[C@@H](CCO)O[C@]3(C(=O)N(Cc4ccc(NC(C)=O)cc4)c4ccccc43)[C@H]2C)cc1`, the composite z-score is 0.811.

With `O[C@@H](Cc1ccccc1)[C@H]1C2C=CCCC(c3ccccc3)=C2CN1Cc1cccc(Cl)c1` (stereo partly specified), the composite z-score stood at 0.27.

Consider `CN1C(=O)[C@@]2(CCC(=O)OC(C)(C)C)N=C(c3ccc(OCCCO)cc3)O[C@H]2c2ccccc21`, for which the composite z-score was determined as 0.576.

Take `O=C1NC(=O)C2C1C=CC(C(O)Cc1ccccc1)N2Nc1ccccn1` (stereo unspecified): the composite z-score is 0.804.

For `CO[C@H]1O[C@H](CO)[C@@H](OC(=O)Nc2ccc3c(c2)OCO3)[C@H](OC(=O)Nc2ccccc2-c2ccccc2)[C@@H]1OC(=O)Nc1ccccc1-c1ccccc1`, the composite z-score was found to be 0.561.

Turning to `CC(C)c1ccc(NN2C(C(O)c3ccc4c(c3)OCO4)C=CC3C(=O)N(c4ccccc4)C(=O)C32)cc1` (stereo unspecified), the composite z-score came out at 0.665.

Take `COC(=O)[C@H]1COC(c2ccc(OCCCO)cc2)=N1`: the composite z-score came out at 0.871.

For the compound `C[N+](C)(C)CCCCCCNC(=O)[C@@H]1C[C@@H]2C(=O)N3CCC[C@H]3C(=O)N2[C@@H]1c1cccc(OCCO)c1`, the composite z-score came out at 0.697.

`CS(=O)(=O)CCOC(=O)C1=CC(CCCO)=CC(c2cccs2)N(Cc2cccc(OC(F)(F)F)c2)C=C1C(=O)OCCS(C)(=O)=O` (stereo unspecified): the composite z-score is -0.0502.

Take `C=CCN1C(=O)[C@]2(O[C@H](CCn3cc(CCO)nn3)[C@@H]([Si](C)(C)c3ccc(OC)cc3)[C@@H]2C)c2cc(N3CCOC3=O)ccc21`: the composite z-score was 0.57.

Consider `CC(C)NC(=O)[C@@]1(C)c2ccccc2C(=O)N(Cc2cc(F)cc(C(F)(F)F)c2)[C@H]1c1ccc(CO)cc1`, for which the composite z-score was determined as 0.863.

As to `CO[C@H]1O[C@H](CO)[C@@H](OC(=O)Nc2ccc(C#N)cc2)[C@H](OC(=O)c2cc3ccccc3[nH]2)[C@H]1OC(=O)c1cc2ccccc2[nH]1`, the composite z-score came to 0.875.

For the compound `COc1ccc([Si](C)(C)[C@@H]2[C@@H](CC(=O)N3CCC[C@H]3CO)O[C@]3(C(=O)N(Cc4cccc(N5CCC5=O)c4)c4ccccc43)[C@H]2C)cc1`, the composite z-score turned out to be 0.824.

`CCCNC(=O)[C@@H]1c2ccccc2C(=O)N(Cc2ccccc2Cl)[C@H]1c1ccc(CO)cc1`: the composite z-score was found to be 0.799.

Consider `C=C(/C(=C/C[C@@H](OC(=O)c1ccncc1)c1ccc(OCCO)cc1)c1cnc2ccccc2c1)C(C)C`, for which the composite z-score came to 0.565.

With `O=C1C[C@]2(c3ccc([N+](=O)[O-])cc3)C(=O)N(CCN3CCOCC3)c3cc(CO)ccc3[C@H]2N1CC12CC3CC(CC(C3)C1)C2`, the composite z-score is -0.307.

For `CN(C)CCCNC(=O)[C@@H]1c2ccccc2C(=O)N(Cc2cc(F)cc(C(F)(F)F)c2)[C@H]1c1ccc(CO)cc1`, the composite z-score is -0.0306.

In the case of `CN(C)CCCNC(=O)[C@@H]1c2ccccc2C(=O)N(Cc2ccccc2)[C@H]1c1ccc(CO)cc1`, the composite z-score was -0.32.

Consider `CN1C(=O)C2C=CC(C(O)c3ccc(Br)cc3)N(N(c3ccccc3)c3ccccc3)C2C1=O` (stereo unspecified), for which the composite z-score worked out at 0.266.

In the case of `COc1ccc(CCNC(=O)[C@@H]2c3ccccc3C(=O)N(c3ccc(C)cn3)[C@H]2c2ccc(CO)cc2)cc1`, the composite z-score is 0.843.

Regarding `CCOC(=O)C1=CCC(c2cc3ccccc3[nH]2)NC1` (stereo unspecified), the composite z-score is -0.753.

Take `CC(C)N1CC=CC23O[C@@H]4C=CCCOC(=O)C4[C@H]2C(=O)N(CCCCCCO)[C@@H]3C1=O` (stereo partly specified): the composite z-score worked out at 0.645.

Turning to `[N-]=[N+]=NCc1ccccc1[C@@H]1OC(c2ccc(OCCCO)cc2)=N[C@]1(Cc1ccccc1)C(=O)N1CCOCC1`, the composite z-score is 0.841.

Take `COCCOC(=O)N1C(=O)[C@@]2(c3cc(C#CC4(O)CCCCCC4)ccc31)[C@H](c1ccc(OCCO)cc1)N1[C@H](c3ccccc3)[C@H](c3ccccc3)OC(=O)[C@H]1[C@@H]2C(=O)NC[C@H](O)c1ccccc1`: the composite z-score is 0.723.

On to `CCCNC(=O)[C@@H]1c2ccccc2C(=O)N(c2ccc(C)cn2)[C@H]1c1ccc(CO)cc1`, for which the composite z-score is -0.314.

As for `COC(=O)c1c(CC[C@@H](CO)NC(=O)N[C@H](Cc2ccccc2)Cn2cc(-c3ccccc3N)nn2)oc(C(C)=O)c1C(=O)OC`, the composite z-score is 0.0678.

The values above are taken from PubChem BioAssay.
